{
  "source": "PubChem BioAssay (NCATS)",
  "key": {"[1]": {"assay": "Primary qHTS for inhibitors of nuclear receptor binding SET domain protein 2 (NSD2) in an isogenic RCH-ACV NSD2 p.E1099K mutant (9B) (AID 1645876)"}, "[2]": {"assay": "Primary qHTS for inhibitors of nuclear receptor binding SET domain protein 2 (NSD2) in an RCH-ACV wild type WT cells (2C) (AID 1645877)"}},
  "note": "Inconclusive results are not listed. A call without a number means that no potency is given here. Values without a mark were called inactive. Activity calls are given as the source filed them. Calls follow the shape of the dose curve; as a rule, active = well fitted curve in the direction sought with a large enough effect; inconclusive = small, poorly fitted or top-dose-only effect, or another doubt; inactive = no such curve, though single readings can be large; an effect the other way counts as inactive or inconclusive. Also: nearly all actives have a fitted effect of over 70% in size.",
  "data": [
    {"smiles": "CCCCCCc1cccc(NC(=O)[C@H](N)CCP(=O)(O)O)c1", "values": [
      {"measurement": "outcome", "setting": "[1]", "result": "inactive [at 9.23 µM]"},
      {"measurement": "outcome", "setting": "[2]", "result": "inactive [at 9.23 µM]"}
    ]},
    {"smiles": "O=C(O)CCc1cc2ccoc2cc1O[C@@H]1O[C@H](CO[C@@H]2OC[C@](O)(CO)[C@H]2O)[C@@H](O)[C@H](O)[C@H]1O", "values": [
      {"measurement": "Potency", "setting": "[1]", "result": "inactive"},
      {"measurement": "Potency", "setting": "[2]", "result": "inactive"}
    ]},
    {"smiles": "C=C(C(=O)OC)C1CCC2(C)C(O[C@@H]3O[C@H](CO)[C@@H](O)[C@H](O)[C@H]3O)CC(=O)C(C)C2C1O", "note": "(some centres undefined)", "values": [
      {"measurement": "Potency", "setting": "[1]", "result": "inactive"},
      {"measurement": "Potency", "setting": "[2]", "result": "inactive"}
    ]},
    {"smiles": "COc1cc(-c2cccc(O)c2)cc2c1OCO2", "values": [
      {"measurement": "Potency", "setting": "[1]", "result": "inactive"},
      {"measurement": "Potency", "setting": "[2]", "result": "inactive"}
    ]},
    {"smiles": "C=C1CCC2(OC1)OC1CC3C4CC=C5CC(O)CC(O[C@@H]6OC[C@@H](O)[C@H](O)[C@H]6O)C5(C)C4CCC3(C)C1(O)C2C", "note": "(some centres undefined)", "values": [
      {"measurement": "Potency", "setting": "[1]", "result": "inactive"},
      {"measurement": "Potency", "setting": "[2]", "result": "inactive"}
    ]},
    {"smiles": "CC1(C)C(O)CCC2(C)C1C(O)C=C1COC(=O)C12O", "note": "(centres undefined)", "values": [
      {"measurement": "Potency", "setting": "[1]", "result": "inactive"},
      {"measurement": "Potency", "setting": "[2]", "result": "inactive"}
    ]},
    {"smiles": "C=C1[C@H]2CC[C@]3(O)[C@@](CC[C@@H]4[C@](C)(C(=O)O)CCC[C@]43C)(C2)[C@H]1OC(=O)/C(C)=C\\C", "values": [
      {"measurement": "Potency", "setting": "[1]", "result": "inactive"},
      {"measurement": "Potency", "setting": "[2]", "result": "inactive"}
    ]},
    {"smiles": "O=C(c1ccc(NS(=O)(=O)c2cccc3cccnc23)cc1)N1CCN(CC2CC2)CC1", "values": [
      {"measurement": "Potency", "setting": "[1]", "result": "inactive"},
      {"measurement": "Potency", "setting": "[2]", "result": "inactive"}
    ]},
    {"smiles": "CC1CCC2(NC1)OC1C(=O)C3C4CCC5CC(O[C@@H]6O[C@H](CO)[C@@H](O)[C@H](O)[C@H]6O[C@@H]6O[C@@H](C)[C@H](O)[C@@H](O)[C@H]6O)CCC5(C)C4CCC3(C)C1C2C", "note": "(some centres undefined)", "values": [
      {"measurement": "Potency", "setting": "[1]", "result": "inactive"},
      {"measurement": "Potency", "setting": "[2]", "result": "inactive"}
    ]},
    {"smiles": "C[C@@H]1O[C@@H](O[C@H]2[C@H](OC(=O)[C@]34CCC(C)(C)C[C@H]3C3=CCC5[C@@]6(C)C[C@H](O)[C@H](O[C@@H]7O[C@H](CO)[C@@H](O[C@@H]8O[C@H](CO)[C@@H](O)[C@H](O)[C@H]8O)[C@H](O)[C@H]7O)[C@@](C)(CO)C6[C@H](O)C[C@@]5(C)[C@]3(C)C[C@H]4O)OC[C@H](O)[C@@H]2O)[C@H](O)[C@H](O)[C@H]1O[C@@H]1OC[C@@H](O)[C@H](O[C@@H]2OC[C@](O)(CO)[C@H]2O)[C@H]1O", "note": "(some centres undefined)", "values": [
      {"measurement": "activity change, negative = viability loss", "setting": "[1]", "result": "-3.67% [at 9.23 µM]"},
      {"measurement": "activity change, negative = cell killing", "setting": "[2]", "result": "2.2% [at 9.23 µM]"}
    ]},
    {"smiles": "C[C@@H]1C/C=C/C=C\\C=C\\C=C\\[C@H](O[C@@H]2O[C@H](C)[C@@H](O)[C@H](N)[C@@H]2O)C[C@@H]2O[C@](O)(C[C@@H](O)C[C@H]3O[C@@H]3/C=C/C(=O)O1)C[C@H](O)[C@H]2C(=O)O", "values": [
      {"measurement": "Potency", "setting": "[1]", "result": "inactive"},
      {"measurement": "Potency", "setting": "[2]", "result": "inactive"}
    ]},
    {"smiles": "CN1C(=O)c2ccccc2-n2c(nc3ccccc3c2=O)/C1=C/c1ccccc1", "values": [
      {"measurement": "Potency", "setting": "[1]", "result": "inactive"},
      {"measurement": "Potency", "setting": "[2]", "result": "inactive"}
    ]},
    {"smiles": "CC1CCC2(C(=O)OC3OC(CO)C(O)C(O)C3O)CCC3(C)C(=CCC4C5(C)CC(O)C(O)C(C)(C(=O)O)C5CCC43C)C2C1(C)O", "note": "(centres undefined)", "values": [
      {"measurement": "Potency", "setting": "[1]", "result": "inactive"},
      {"measurement": "Potency", "setting": "[2]", "result": "inactive"}
    ]},
    {"smiles": "COc1c(C)c(OCC=C(C)C)cc2c1C(=O)NC2=O", "values": [
      {"measurement": "Potency", "setting": "[1]", "result": "inactive"},
      {"measurement": "Potency", "setting": "[2]", "result": "inactive"}
    ]},
    {"smiles": "C=C1CC[C@H]2[C@@](C)(CCC(O)[C@@]2(C)CO)[C@@H]1C/C=C(/C(=O)O)C(O)CO", "note": "(some centres undefined)", "values": [
      {"measurement": "Potency", "setting": "[1]", "result": "inactive"},
      {"measurement": "Potency", "setting": "[2]", "result": "inactive"}
    ]},
    {"smiles": "C=C(C)[C@@H](C)[C@H]1O[C@]23C[C@]4(CO2)C(CCC2[C@@]5(C)CC[C@H](O[C@@H]6OC[C@H](O)[C@H](O[C@@H]7O[C@H](CO)[C@@H](O)[C@H](O)[C@H]7O)[C@H]6O[C@@H]6O[C@@H](CO)[C@H](O)[C@H]6O)C(C)(C)C5CC[C@]24C)C3[C@@](C)(O)[C@@H]1OC(C)=O", "note": "(some centres undefined)", "values": [
      {"measurement": "outcome", "setting": "[1]", "result": "inactive [at 9.23 µM]"},
      {"measurement": "outcome", "setting": "[2]", "result": "inactive [at 9.23 µM]"}
    ]},
    {"smiles": "COc1cc(O[C@@H]2O[C@H](CO)[C@@H](O)[C@H](O)[C@H]2O)c(CCC(=O)OC[C@H]2O[C@@H](Oc3cc(OC)c(C4OC(=O)C(C)(O)C4O)cc3CCC(=O)O)[C@H](O)[C@@H](O)[C@@H]2O)cc1C1OC(=O)C(C)(O)C1O", "note": "(some centres undefined)", "values": [
      {"measurement": "activity change, negative = viability loss", "setting": "[1]", "result": "-2.96% [at 9.23 µM]"},
      {"measurement": "activity change, negative = cell killing", "setting": "[2]", "result": "-6.02% [at 9.23 µM]"}
    ]},
    {"smiles": "C[C@@H]1CCC2C(C)(C)[C@H](O)CC[C@]2(C)[C@@]12Cc1c(O)cc3c(c1O2)CN(CCO)C3=O", "note": "(some centres undefined)", "values": [
      {"measurement": "Potency", "setting": "[1]", "result": "inactive"},
      {"measurement": "Potency", "setting": "[2]", "result": "inactive"}
    ]},
    {"smiles": "CN1C(=O)c2ccccc2NC(=O)[C@]12O[C@@H]2c1cccc(O)c1", "values": [
      {"measurement": "Potency", "setting": "[1]", "result": "inactive"},
      {"measurement": "Potency", "setting": "[2]", "result": "inactive"}
    ]},
    {"smiles": "CC(C)c1cc2c(c(O)c1O[C@@H]1O[C@H](CO)[C@@H](O)[C@H](O)[C@H]1O)CC1(O)CCC(O)C(C)(C)C1CC2", "note": "(some centres undefined)", "values": [
      {"measurement": "Potency", "setting": "[1]", "result": "inactive"},
      {"measurement": "Potency", "setting": "[2]", "result": "inactive"}
    ]},
    {"smiles": "Cc1c(N2C(=O)c3ccc(C(=O)O)cc3C2=O)c(=O)n(-c2ccccc2)n1C", "values": [
      {"measurement": "Potency", "setting": "[1]", "result": "inactive"},
      {"measurement": "Potency", "setting": "[2]", "result": "inactive"}
    ]},
    {"smiles": "C/C=C/C=C/C=C/C(=O)O[C@@H]1C=C(CO)C(O)(C(=O)O)[C@@]2(C)CCCC(C)(C)[C@H]12", "note": "(some centres undefined)", "values": [
      {"measurement": "Potency", "setting": "[1]", "result": "inactive"},
      {"measurement": "Potency", "setting": "[2]", "result": "inactive"}
    ]}
  ]
}
